Data as given in PubChem BioAssay (NCATS).
Results filed as inconclusive are left out. Where a call stands in place of a potency, no number is given. Active and inactive are the calls of the source. Calls follow the shape of the dose curve; as a rule, active = well fitted inhibition curve with a large enough effect; inconclusive = small, poorly fitted or top-dose-only effect; inactive = no such curve, though single readings can be large or run the other way. Square brackets hold non-standard residues; d marks the D form. Peptide text beside a SMILES is read from it. * marks the point of attachment. Dolaproine = CO[C@@H]([C@@H]1CCCN1)[C@@H](C)C(=O)O; Dil = CC[C@H](C)[C@H](NC)[C@@H](CC(=O)O)OC; Doe = c1ccc(C[C@H](N*)c2nccs2)cc1; Aib = CC(C)(N)C(=O)O

Molecular target: Retinaldehyde dehydrogenase 3 (Homo sapiens) (UniProt P47895)
Assay: qHTS for Inhibitors of the Aldehyde Dehydrogenase Family (ALDH1A3) Primary screen (AID 2061315)
Details: ALDH inhibition qHTS; series mostly up to 56 µM

SMILES | Potency
O=C1Nc2ccc3ncsc3c2/C1=C/c1cnc[nH]1 | inactive
CCOc1ccc(CCNC(=O)c2cc3cnccc3n2Cc2cccc(C)c2)cc1OCC | inactive
Cc1cc(-c2nnc3n2CCCCC3)c(C)n1-c1cccnc1 | inactive
Cc1nn2c(=O)cc(N3CCNCC3)nc2s1 | inactive
COC1CC(O[C@H]2CC[C@]3(C=O)C4CC[C@]5(C)[C@@H](C6=CC(=O)OC6)CC[C@]5(O)[C@@H]4CC[C@]3(O)C2)OC(C)C1O[C@@H]1O[C@H](CO)[C@@H](O)[C@H](O)[C@H]1O (stereo partly drawn) | inactive
C[N@@+]1(CC2CC2)CC[C@]23c4c5ccc(O)c4O[C@H]2C(=O)CC[C@@]3(O)[C@H]1C5 | inactive
Cc1sc2c(c1C)C(c1ccc(Cl)cc1)=N[C@@H](CC(=O)Nc1ccc(O)cc1)c1nnc(C)n1-2 | inactive
CC[C@H](C)[C@@H]([C@@H](CC(=O)N1CCC[C@H]1[C@H](OC)[C@@H](C)C(=O)N[C@@H](Cc1ccccc1)c1nccs1)OC)N(C)C(=O)[C@@H](NC(=O)C(C)(C)N)C(C)C (H-[Aib]V[Dil][Dolaproine]-Doe) | inactive
C[C@H]1O[C@@H](O[C@H]2C[C@@H](O)[C@]3(CO)C4C(CC[C@]3(O)C2)[C@@]2(O)CC[C@H](C3=CC(=O)OC3)[C@@]2(C)C[C@H]4O)[C@@H](O)[C@@H](O)[C@H]1O (stereo partly drawn) | inactive
CCCCCn1cc(C(=O)c2cccc3ccccc23)c2ccccc21 | inactive
CC[C@@]1(O)C(=O)OCc2c1cc1n(c2=O)Cc2cc3c(OC)cccc3nc2-1 | inactive
C[n+]1cc(P(=S)(c2ccccc2)c2ccccc2)n2ccccc21 | inactive
C=C1[C@@H](C)C2[C@H](Cc3ccccc3)NC(=O)[C@@]23C(/C=C/C[C@H](C)C[C@@](C)(O)/C=C/[C@@H]3OC(C)=O)[C@@H]1O (stereo partly drawn) | inactive
